# The whole screen tested about 3,300 compounds, of which about 280 (8.5%) were called active.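 How the source made its calls: active means mean growth inhibition over the two runs of 50% or more; inactive means mean growth inhibition under 50%.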 The full list was thinned out, with actives kept by preference.
# Experiment: A549 NSCLC cell proliferation inhibitors – ATP luminescence, human non-small cell lung line, primary screen (AID 371);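 further: compound exposure lasted 72 h before the ATP read; 0% = untreated cell signal and 100% = no luminescence left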
# Conditions: at 10 µM, active compounds read high
row,Structure (SMILES),growth inhibition
1,Cc1sc(-n2c(C)ccc2C)c(C#N)c1C,-0.27% (inactive)
2,CC(=O)O[C@H]1C(=O)[C@]2(C)[C@H]([C@H](OC(=O)c3ccccc3)[C@]3(O)C[C@H](OC(=O)[C@H](O)[C@@H](NC(=O)c4ccccc4)c4ccccc4)C(C)=C1C3(C)C)[C@]1(OC(C)=O)CO[C@@H]1C[C@@H]2O,65.8% (active)
3,COc1ccc(C2=Nn3c(nnc3-c3ccccc3)SC2)cc1OC,8.86% (inactive)
4,CN(C)CCCN1c2ccccc2Sc2ccccc21,29.4% (inactive)
5,CCOC(=O)CSC1=C(C#N)C(c2ccc3c(c2)OCO3)CC(=O)N1 (stereo unspecified),49.8% (inactive)
6,COc1cccc(/C(O)=C2/C(=O)C(=O)N(CCCN(C)C)C2c2cccc(Cl)c2)c1 (stereo unspecified),-2.1% (inactive)
7,C=CCOC(=O)C1=C(C)NC(SCC(=O)N(CC)CC)=C(C#N)C1c1ccccc1 (stereo unspecified),51.2% (active)
8,CCn1cc(C(=O)NCc2ccco2)c(=O)c2cc(F)c(N3CCN(C(=O)c4ccco4)CC3)cc21,59.3% (active)
9,CCOc1ccc(NC(=O)c2nn(C)cc2Br)cc1,20.1% (inactive)
10,CC1(C)Cc2c(C#N)c(NCC3CCCO3)nc(-c3ccco3)c2CO1 (stereo unspecified),11% (inactive)
11,Cn1c2ccccc2c2nn(-c3ccccc3)c(=O)cc21,12.4% (inactive)
12,COc1ccc(C=NCCCN2CCOCC2)cc1,2.05% (inactive)
13,COc1ccc(OC)c2c(N)c(C#N)c(C(F)(F)C(F)(F)F)nc12,2.04% (inactive)
14,Cc1[nH]nc(-c2ccc(O)cc2O)c1Oc1ccccc1,56.1% (active)
15,CCN1CCN(c2nc3c(C)cccn3c(=O)c2/C=C(\C#N)S(=O)(=O)c2ccc(C)cc2)CC1,1.14% (inactive)
16,CCSc1nnc(NC(NC(=O)c2ccco2)(C(F)(F)F)C(F)(F)F)s1,-2.3% (inactive)
17,COCCNc1nc2c(c(=O)n(C)c(=O)n2C)n1Cc1cccc(C(F)(F)F)c1,36.4% (inactive)
18,OCCN(CCO)c1ncnc2c1sc1nc(N3CCOCC3)c3c(c12)CCCC3,58.3% (active)
19,COc1ccc(NC(=O)Nc2cccc(C(=O)N3CCOCC3)c2)cc1OC,1.01% (inactive)
20,CCOC(=O)C1=Nc2ccccc2C1=[N+]=[N-],61.3% (active)
21,Cc1cn([C@H]2C[C@H](N=[N+]=[N-])[C@@H](CO)O2)c(=O)[nH]c1=O,7.02% (inactive)
22,CNS(=O)(=O)c1cccc2nsnc12,-11.4% (inactive)
23,CCOC(=O)N1CCN(C(=O)c2cn(CC)c3cc(N4CCN(C)CC4)c(F)cc3c2=O)CC1,0.65% (inactive)
24,Cn1c(OCc2cccnc2)nc2c1c(=O)n(Cc1ccc(Cl)cc1)c(=O)n2C,35.5% (inactive)

row,Structure (SMILES),growth inhibition
1,CCCOc1ccc(C(C)=O)cc1CSCCC#N,8.19% (inactive)
2,O=S(=O)(c1ccccc1)N1CCC(N2CCN(c3ccccc3)CC2)CC1,4.82% (inactive)
3,COc1ccc2c(c1)[nH]c1c(=O)n(CCN(C)C)cnc12,4.43% (inactive)
4,Cc1cc2ccccc2cc(C)c1=O,9.2% (inactive)
5,CC(=O)Nc1cc2c(cc1Br)OCCO2,-4.42% (inactive)
6,COC(=O)c1ccc(CSc2ncnc3c2sc2nc(N4CCOCC4)c4c(c23)CCCC4)o1,-12.8% (inactive)
7,OCCN1CCN(CCCN2c3ccccc3Sc3ccc(C(F)(F)F)cc32)CC1,92.3% (active)
8,CC1(C)Cc2c(c(N3CCCCC3)[nH]c(=S)c2C#N)CS1,4.02% (inactive)
9,CCOC(=O)CSc1nc(C)c(C(C)=O)cc1C#N,7.6% (inactive)
10,N#CC1=C(N)N(c2ccccc2)C(c2ccccc2)C1(C#N)C#N (stereo unspecified),21.4% (inactive)
11,CCOC(=O)COn1c(=O)c(-c2ccc(OC)c(OC)c2)[n+]([O-])c2ccccc21,4.28% (inactive)
12,N#Cc1c(N)n(CCOC(=O)c2cccc(Br)c2)c2nc3ccccc3nc12,3.2% (inactive)
13,Cc1cc(C)n2c3c(c(C#N)c2n1)CC(C)(C)OC3,5.01% (inactive)
14,O=C(c1cncc(Br)c1)N1CCCc2ccccc21,8.54% (inactive)
15,Cn1c(=O)c2c(nc(NCc3ccc4c(c3)OCO4)n2Cc2ccccc2Cl)n(C)c1=O,20.1% (inactive)
16,C=CCn1c(=N)c(C(=O)OCC)cc2c(=O)n3cccc(C)c3nc21,16.9% (inactive)
17,CCCCOc1ccc(CN(C)c2ncnc(N)n2)cc1,51.9% (active)
18,COC(=O)c1[nH]c2cc(OC)ccc2c1NC(=O)CN1CCC(C(N)=O)CC1,-2.17% (inactive)
19,CC(C)COc1ccc(C(=O)NC(CC(C)C)C(=O)O)cc1 (stereo unspecified),-8.3% (inactive)
20,Cc1cccc(C)c1NC(=O)C1CCCCN1C (stereo unspecified),-1.85% (inactive)
21,Cn1c(NCc2ccccc2)nc2c1c(=O)n(Cc1ccccc1)c(=O)n2C,39.1% (inactive)
22,Cc1ccc(CNC(=O)c2cc3c(=O)n4ccccc4nc3n(CC3CCCO3)c2=N)cc1 (stereo unspecified),44.3% (inactive)
23,CCN(CC)C(=O)CSC1=C(C#N)C(c2ccco2)C(C(=O)OCCOC)=C(C)N1 (stereo unspecified),1.8% (inactive)
24,COc1cc(-c2nn3c(-c4ccco4)nnc3s2)cc(OC)c1OC,0.05% (inactive)

row,Structure (SMILES),growth inhibition
1,CCOC(=O)c1c(C(F)(F)C(F)(F)C(F)(F)C(F)(F)F)n[nH]c1C,91.1% (active)
2,Cc1cc(C)n(-c2c(F)c(F)c(CN3CCCCC3)c(F)c2F)n1,9.57% (inactive)
3,CCCOc1ccc2nc(NC(=O)OC)[nH]c2c1,48.4% (inactive)
4,COc1ccc(-c2nnc3sc(-c4ccccc4OC)nn23)cc1,4.96% (inactive)
5,Cc1ccc(C2CC(c3cccs3)n3nc(N)nc3N2)cc1 (stereo unspecified),17.9% (inactive)
6,CC(C)COc1ccc(C(=O)OCCN2CCOCC2)c(O)c1,12.1% (inactive)
7,COc1cccc2c1C(=O)c1c(O)c3c(c(O)c1C2=O)C[C@@](O)(C(C)=O)C[C@@H]3O[C@H]1C[C@H](N)[C@H](O)[C@H](C)O1,94.4% (active)
8,CCCCCSc1nc(C)c(CC(=O)O)c(=O)[nH]1,-2.49% (inactive)
9,CCOC(=O)C1=C(N)N2C(=O)CSC2=C(C(=O)OC)C1,-0.01% (inactive)
10,COc1cc(C)nc(Oc2ccc(=O)n(C)n2)n1,-3.96% (inactive)
11,COCCOC(=O)C1=C(C)NC(SCC(=O)NC(C)(C)C)=C(C#N)C1c1ccco1 (stereo unspecified),32.6% (inactive)
12,CCOC(=O)c1ccc(N2C(=O)CC(Sc3nnc(C)s3)C2=O)cc1 (stereo unspecified),-4.68% (inactive)
13,O=C(O)CC(NCc1ccco1)C(=O)OCC1CCCO1 (stereo unspecified),0.9% (inactive)
14,CCOC(=O)N1CCN(C2OC(=O)c3ccccc32)CC1 (stereo unspecified),-1.65% (inactive)
15,CC(=O)Nc1n[nH]c(S(=O)(=O)Cc2ccc(Cl)cc2Cl)n1,-13.6% (inactive)
16,CC1(C)CC(=O)C2=C(C1)OC(N)=C(C#N)C2C1C=CCCC1 (stereo unspecified),5.77% (inactive)
17,Cc1ccc2[nH]c3c(N4CCOCC4)ncnc3c2c1,34.7% (inactive)
18,CC1(C)Cc2ccccc2-c2c1c(=O)n(-c1ccccc1)c1nnnn21,3.31% (inactive)
19,Cc1oc2cc(O)cc(C)c2c(=O)c1-c1cnn(-c2ccccc2)c1,59% (active)
20,CCCn1c(SCC#N)nc2c(c1=O)C1(CCCC1)Cc1ccccc1-2,21.2% (inactive)
21,Cc1ccc(Cn2ncc3c(N4CCN(Cc5ccc(Cl)cc5)CC4)ncnc32)cc1,53.7% (active)
22,CCC(NC(=O)Nc1nccs1)(C(F)(F)F)C(F)(F)F,2.27% (inactive)
23,COc1ccc(-c2onc(C)c2-c2ccccc2)c(O)c1,52.1% (active)
24,COc1cc2c(cc1OC)C1(CCCC1)C(N)=C2C#N,54.9% (active)

row,Structure (SMILES),growth inhibition
1,c1ccc2c(c1)CCN(c1ncnc3c1[nH]c1ccccc13)C2,77.4% (active)
2,CC(NC(=O)OCc1ccccc1)C(=O)OCN1C(=O)c2ccccc2C1=O (stereo unspecified),2.01% (inactive)
3,Cc1sc(-n2c(C)cc(/C=N/n3cnnc3)c2C)c(C#N)c1C,19.6% (inactive)
4,Cc1c(CCC#N)c(N2CCN(C3CCCCC3)CC2)n2c(nc3ccccc32)c1C#N,89.1% (active)
5,CCCOC(=O)C1[C@H]2C(=O)N(Cc3ccco3)C[C@]23C=C[C@H]1O3 (stereo partly specified),9.74% (inactive)
6,COC(=O)Nc1nc2ccc(Sc3ccccc3)cc2[nH]1,81.7% (active)
7,CSc1ccc2c(c1)N(CCC1CCCCN1C)c1ccccc1S2 (stereo unspecified),93.4% (active)
8,c1ccc(-n2ncc3c(NCC4CCCO4)ncnc32)cc1 (stereo unspecified),33.8% (inactive)
9,Cc1c(CCC#N)c(N2CCCCC2)n2c(nc3ccccc32)c1C#N,4.5% (inactive)
10,CC(C)Cc1nc(N2CCN(C(=O)c3ccco3)CC2)c(C#N)c2c1CCC2,57.2% (active)
11,O=C(NC1(C(F)(F)F)C(=O)Nc2c1c(=O)[nH]c(=O)n2-c1ccccc1)c1cccnc1 (stereo unspecified),1.94% (inactive)
12,COc1ccc(/C(O)=C2/C(=O)C(=O)N(CCCN(C)C)C2c2ccco2)cc1Cl (stereo unspecified),3.4% (inactive)
13,CC1(C)Cc2c(c(-c3ccco3)[nH]c(=O)c2C#N)CS1,0.57% (inactive)
14,CCCCc1oc2ccccc2c1C(=O)c1cc(I)c(OCCN(CC)CC)c(I)c1,83.4% (active)
15,CCOC(=O)c1ccc(N=CC2=C(O)CC(c3ccco3)CC2=O)cc1 (stereo unspecified),8.87% (inactive)
16,COc1ccccc1N1CCN(C(=O)c2c(C)cc(=O)oc2C)CC1,-0.18% (inactive)
17,COc1ccc(Oc2nc3c(c(=O)n(C)c(=O)n3C)n2Cc2cccc(OC)c2)cc1,27.7% (inactive)
18,CCNc1nc(Oc2ccccc2)nc(OC(C)C(=O)OCC)n1 (stereo unspecified),-2.75% (inactive)
19,COc1cc(C2CC(C(F)(F)F)n3ncc(C(=O)O)c3N2)cc(OC)c1OC (stereo unspecified),2.64% (inactive)
20,O=c1[nH]c(CN2CCCCC2)nc2c1C1(CCCCC1)Cc1ccccc1-2,-4.24% (inactive)
21,C=CCc1cccc(CNc2nc3ccccc3n2C(C)C)c1O,74.7% (active)
22,CSC1=C(C#N)C(C)CC(=O)N1 (stereo unspecified),-1.22% (inactive)
23,COc1ccc(/C(O)=C2/C(=O)C(=O)N(CCN3CCOCC3)C2c2ccccn2)cc1 (stereo unspecified),7.6% (inactive)
24,COc1ccc(NC(=O)CSC2=C(C#N)C(c3ccco3)C3=C(CCCC3=O)N2)c(OC)c1 (stereo unspecified),10.5% (inactive)

# From PubChem BioAssay AID371 (SRMLSC, 2006)
